Our source for the activity change, negative = inhibition and Potency values is PubChem BioAssay AID894 (National Center for Advancing Translational Sciences (NCATS), 2007).

Values joined by “and” are separate entries in the source; they are usually repeats but may differ in a detail not shown here. Equal values may be shown once. About 6,500 (4.3%) of roughly 150,000 compounds were called active. Another 12% or so got no clear call; they are omitted. This excerpt belongs to a sample that is enriched for actives. Values without a mark were called inactive. Calls come from the whole dose curve; as a rule, active = well fitted inhibition curve with a large enough effect (not every such curve was filed as active); inconclusive = small, poorly fitted or top-dose-only effect, or another doubt; inactive = no such curve, though single readings can be large or run the other way.
% is set by controls: 0 for no effect and ±100 for the full control effect; potency is the fitted concentration of half-maximal effect.

Chain of 15-hydroxyprostaglandin dehydrogenase [NAD(+)] (Homo sapiens) (P15428 whole entry, looked up): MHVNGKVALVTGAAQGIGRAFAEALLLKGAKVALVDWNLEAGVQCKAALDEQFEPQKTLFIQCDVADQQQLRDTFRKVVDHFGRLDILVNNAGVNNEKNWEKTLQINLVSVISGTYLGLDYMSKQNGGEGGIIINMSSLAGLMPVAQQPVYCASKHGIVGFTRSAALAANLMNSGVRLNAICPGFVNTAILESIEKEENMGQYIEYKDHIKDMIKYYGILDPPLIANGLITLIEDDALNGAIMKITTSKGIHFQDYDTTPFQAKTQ

For the experiment, the target named is 15-hydroxyprostaglandin dehydrogenase [NAD(+)] (Homo sapiens) (UniProt P15428). As to the kind of experiment: qHTS Assay for Inhibitors of HPGD (15-Hydroxyprostaglandin Dehydrogenase). To be noted: purified HPGD, NADH fluorescence kinetic, PGE2 substrate; activity change, negative = inhibition: stronger effect = lower value. In outline:
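NADH formation kinetics: reaction with 30 uM PGE2 and 1 mM NAD+ (final), 20 nM enzyme, Tris-HCl pH 8 with Tween 20, after 15 min compound preincubation at room temperature. Fluorescence change, last versus first of five reads.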
Take `CCOC(=O)N1CCN(C(=O)C2CCN(Cc3ccc(OC)cc3OC)CC2)CC1`: the activity change, negative = inhibition is -11.3%.

For `COc1ccc(Cn2c(-c3ccc(Cl)cc3)c[n+]3ccccc23)cc1`, the activity change, negative = inhibition was 1.07%.

In the case of `CCOC(=O)c1cc2n(c1C)-c1ccccc1C2=O`, the activity change, negative = inhibition was -17.5%.

On to `Cc1cccc2cc(CN(C(=O)c3cccs3)c3ccccc3)c(=O)[nH]c12`, for which the activity change, negative = inhibition was -18.7%.

As for `Cc1cc(N2CCOCC2)nc(-c2ccc(Br)cc2)n1`, the activity change, negative = inhibition was -7.33%.

Regarding `CCOc1ccc2nc(C(=O)N3CCCC(C)C3)sc2c1` (configuration not stated), the Potency is 7.94 µM (active).

As to `O=c1c2ccccc2oc2nc(C3CCCCC3)n(Cc3ccco3)c(=O)c12`, the activity change, negative = inhibition is -6.04%.

Regarding `CCCCCCCC1=Cc2ccc(F)cc2C(C(C(=O)OC)C(=O)OC)N1C(=O)OC` (configuration not stated), the activity change, negative = inhibition was -2.63% and -13.1%.

`O=C(c1cc(-c2ccccc2O)on1)N1CCCC1`: the activity change, negative = inhibition is -29.8%.

`O=C(COC(=O)Cn1cnc2ccccc2c1=O)NCC12CC3CC(CC(C3)C1)C2`: the activity change, negative = inhibition is -2.81%.

Turning to `Cc1ccc(CNC(=O)c2ccccc2CCc2ccccc2)cc1`, the activity change, negative = inhibition is -19.3%.

Take `CCc1cccc(CC)c1NC(=S)NCc1ccc2[nH]c(C)cc2c1`: the activity change, negative = inhibition is -1.27%.

For `CC(=O)N1CCN(C(=O)c2cccc(S(=O)(=O)Nc3ccc(C)cc3)c2)CC1`, the activity change, negative = inhibition was 4.03%.

`Nc1nnc(SCCN2C(=O)c3ccccc3S2(=O)=O)s1`: the activity change, negative = inhibition is -12.2%.

For the compound `CNC(=S)N1CCN(c2ccccn2)CC1`, the activity change, negative = inhibition is -14%.

For the compound `O=C1CC(c2cccc(Cl)c2)CC(O)=C1C=Nc1ccccc1` (configuration not stated), the activity change, negative = inhibition is -9.88%.

Turning to `O=C(c1ccc2c(c1)OCO2)N1CCN(C(=O)c2ccco2)CC1`, the activity change, negative = inhibition was -11.7%.

For `CCN(C(=O)COC(=O)c1cc(NS(=O)(=O)c2ccc(Cl)c([N+](=O)[O-])c2)ccc1O)C1CCCCC1`, the activity change, negative = inhibition is -7.74%.

For the compound `O=C(NC1CCCC1)c1ccc(Br)s1`, the Potency was 3.55 µM (active).

Turning to `Cc1ccc(SCC(=O)Nc2ccc3c(c2)OCCO3)cc1`, the activity change, negative = inhibition is -4%.

Consider `O=C(O)c1c(Br)c(Br)c(Br)c(Br)c1C1c2ccc(O)cc2Oc2cc(O)ccc21`, for which the Potency was 2.51 µM (active).

As for `Cc1ccc(S(=O)(=O)N(NC2=NS(=O)(=O)c3ccccc32)C(=O)c2ccccc2)cc1`, the activity change, negative = inhibition is -7.36%.

As for `COc1ccc(OCc2cccc(C(=O)N3CCCC3)c2)cc1`, the activity change, negative = inhibition is -28.1%.

For the compound `O=C(COC(=O)CCCNC(=O)c1ccc(Cl)cc1)Nc1cc(Cl)ccc1Cl`, the activity change, negative = inhibition was -18.1%.

For `COc1ccccc1CNc1ncnc2ccc(-c3c(C)noc3C)cc12`, the Potency was 6.31 µM (active).

Consider `CC(Cc1cccs1)NC(=O)c1cccc(Cl)c1` (configuration not stated), for which the Potency was 7.94 µM (active).

Turning to `CC(=O)Nc1ccc(NC(=O)C(C)OC(=O)c2ccccc2C(=O)c2ccc(Cl)c([N+](=O)[O-])c2)cc1` (configuration not stated), the activity change, negative = inhibition is -2.62%.

For the compound `Cn1c(=O)c2cn(-c3cccc4ccccc34)cc2n(C)c1=O`, the activity change, negative = inhibition was -20.9%.

Consider `Cc1ccc2[nH]cc(CCCN3C(=O)c4ccccc4C3=O)c2c1`, for which the activity change, negative = inhibition is -4.52%.

`CCc1c(C)sc(NC(=O)c2cccs2)c1C(N)=O`: the Potency was 8.91 µM (active).

On to `O=C(NCc1ccccc1Cl)C1CCC(CNc2c(N3CCCCC3)c(=O)c2=O)CC1` (configuration not stated), for which the Potency is 12.6 µM (active).

On to `O=C(NCCc1ccccc1)c1ccc(OCCOc2ccccc2)cc1`, for which the activity change, negative = inhibition is -14.9%.

On to `c1ccc(COc2nsnc2N2CCOCC2)cc1`, for which the activity change, negative = inhibition was -17.1%.

In the case of `CN(C)S(=O)(=O)c1cccc(C(=O)Nc2cccnc2)c1`, the activity change, negative = inhibition was -13.1%.

On to `CCOC(=O)c1csc(NC(=O)Nc2cccc(OC)c2)n1`, for which the activity change, negative = inhibition was -6.02%.

With `O=C(CCl)NNc1cccc(Cl)n1`, the Potency was 28.2 µM (active).

For the compound `Cc1ccc(NC(=O)c2oc(=O)c3ccccc3c2-c2ccccc2)c(C)c1`, the activity change, negative = inhibition was -2.46%.

For `COc1ccc(-c2cc(C(=O)NCc3ccco3)no2)cc1OC`, the activity change, negative = inhibition is -10.4%.

Take `Cc1cc(-c2ccc(/C=N/n3cnnc3)o2)c([N+](=O)[O-])cc1C`: the Potency is 10 µM (active).

As for `O=C(NCc1ccco1)O[C@@H]1C(=O)c2cc(Br)ccc2O[C@H]1c1ccc2c(c1)OCO2`, the activity change, negative = inhibition was -7.84%.

As for `CC(=O)c1sc(N/N=C\c2ccc(C)cc2)nc1C`, the activity change, negative = inhibition was -20.1%.

For the compound `O=C(N/N=C/c1coc2ccccc2c1=O)c1cc2ccccc2o1`, the activity change, negative = inhibition is -20%.

`O=C(/C(=C/c1cccc(Cl)c1)c1nc2ccccc2[nH]1)c1ccccc1`: the activity change, negative = inhibition was -17.6%.

For the compound `Cc1cc(NC(=O)COC(=O)COc2ccc(Cl)cc2C)c([N+](=O)[O-])cc1C`, the activity change, negative = inhibition was -9.4%.

In the case of `Cc1ccc(N/N=C2\COC(C)(C)CC2=O)cc1`, the activity change, negative = inhibition was -19.3%.

With `CC1(C)CCc2nc(SCc3ccccc3)c(C#N)cc2C1`, the activity change, negative = inhibition was -11%.

As to `Cc1ccc(-c2n[nH]c(=S)n2/N=C/c2cc3c(cc2[N+](=O)[O-])OCO3)cc1`, the Potency was 1.58 µM (active).
